SMILES strings stand for the structures. Unmarked numbers belong to inactive results. Activity calls are given as the source filed them. Cut-off read from the data, not from the text of the source, unless noted: active = inhibition above about 28%; inactive = the rest.

Sequence of Nuclear receptor subfamily 5 group A member 2 (Homo sapiens) (O00482 whole entry, looked up): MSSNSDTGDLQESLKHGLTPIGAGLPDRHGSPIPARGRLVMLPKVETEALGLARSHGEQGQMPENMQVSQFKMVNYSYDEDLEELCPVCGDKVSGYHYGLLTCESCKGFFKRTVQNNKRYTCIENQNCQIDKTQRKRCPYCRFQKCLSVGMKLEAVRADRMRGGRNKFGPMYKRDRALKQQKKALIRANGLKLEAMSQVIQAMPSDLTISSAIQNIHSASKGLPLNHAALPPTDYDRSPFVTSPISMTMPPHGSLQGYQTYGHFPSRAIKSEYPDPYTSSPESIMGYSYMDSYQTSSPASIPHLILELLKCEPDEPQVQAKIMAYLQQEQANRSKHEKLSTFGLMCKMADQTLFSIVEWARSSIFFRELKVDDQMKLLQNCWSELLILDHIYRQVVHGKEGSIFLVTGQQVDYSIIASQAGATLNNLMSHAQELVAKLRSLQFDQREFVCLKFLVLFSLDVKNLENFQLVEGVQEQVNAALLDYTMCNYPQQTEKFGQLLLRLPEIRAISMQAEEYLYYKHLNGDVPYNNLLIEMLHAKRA

System in one assay: not listed separately
The assay is described as follows: StAR promoter reporter inhibitors, counter-screen for LRH-1 inverse agonist project, cell-based, luminescence, high throughput (AID 651611). As to conditions: StAR promoter luciferase reporter counterscreen, at 3.6 µM, stronger effect = higher value. A general note: A counterscreen serves to expose hits that act by an unwanted route or on another target.
The inhibition is the change of the read-out against control, counted positive when it falls. As to `CSc1ccc(COC(=O)c2cc([N+](=O)[O-])ccc2N2CCOCC2)cc1`, the inhibition is 61.7% (active).
Still for that read-out and setting: in the case of `C#Cc1ccc(NC(=O)C2(C)CCN2C(=O)Cc2ccc(C(C)(C)C)cc2)cc1` (stereo not given) it was 4%.
For `COc1ccc(CCNC(=O)CSc2nn3c(=O)c(C)nnc3s2)cc1OC`, the inhibition is 8.26%.
Same read-out and setting: in the case of `COc1ccc2nc(N3CCC(O)CC3)c(C#N)cc2c1` it was -24.2%; in that of `Cc1ccc(-n2c(SCC(=O)NCc3ccco3)nc3sc4c(c3c2=O)CC(C)(C)SC4)cc1`, 17.6%; in that of `CCCCNC(=O)COC(=O)c1c2c(nc3ccccc13)/C(=C\c1cccs1)CC2`, -10.4%.
On the same count and under the same terms, in the case of `Cc1ccc(-c2nn3c(C)nnc3s2)cc1NC(=O)c1ccco1` it was 7.12%; in that of `CC(C)=NOc1cc(NC(=O)CCl)cc([N+](=O)[O-])c1`, 37.5% (active).
With `Cc1onc(-c2ccccc2)c1C(=O)O/N=C(\N)c1ccc([N+](=O)[O-])o1`, the inhibition is 11.5%.
On the same count and under the same terms, in the case of `COC(=O)c1c(NC(=O)c2ccco2)sc2c1CCN(C(C)=O)C2` it was 20%; in that of `CC(=O)Nc1ccc(NC(=O)CSc2nc3nc(-c4cccs4)cc(C(F)(F)F)c3c(=O)[nH]2)cc1`, 8.21%.
On the same count and under the same terms, the value for `NC(=O)CC[C@H](NC(=O)c1ccc(F)cc1)C(=O)OCC(=O)Nc1ccc(N2CCOCC2)cc1` was 0.81%; that for `Oc1ccccc1-c1nc(NCC2CCCO2)c2ccccc2n1` (stereo not given) was 26.3%.
On the same count and under the same terms, in the case of `CCCOc1ccc(NC(=O)CC2C(=O)N(C)C(=S)N2Cc2ccc3c(c2)OCO3)cc1` (stereo not given) it was 6.7%; in that of `O=C(N/N=C/c1cc2c3c(c1O)CCCN3CCC2)c1ccccc1O`, 83.4% (active).
In the case of `CC(CCc1ccccc1)NC(=O)COc1ccc(S(=O)(=O)N2CCOCC2)cc1[N+](=O)[O-]` (stereo not given), the inhibition was -7.62%.
The same measure, in the same setting: in the case of `Cc1ccc(NC(=O)COC(=O)c2cc(=O)c3ccccc3o2)c(Br)c1` it was 7.74%; in that of `O=C(Nc1cc(C(F)(F)F)ccc1-n1cncn1)c1ccc([N+](=O)[O-])o1`, 22.2%.
Still for that read-out and setting: in the case of `N#CCSc1ccccc1NC(=O)CN1C(=O)C2CC=CCC2C1=O` (stereo not given) it was 10.9%.
Still for that read-out and setting: the value for `CC(Nc1ncnc2sccc12)c1ccccc1` (stereo not given) was 25.8%; that for `Cc1nn(Cc2ccc(Cl)cc2)c(C)c1NC(=O)c1noc2c1CCCCC2` was 21%.
As for `Cc1cc(SC#N)cc(C)c1NC(=O)CCl`, the inhibition is 27.4%.
For the molecule `COc1cccc(-c2cc(NC=O)c3ncc(-c4ccc(C(C)=O)cc4)n3c2)c1`, the inhibition is 45.1% (active).
Regarding `Cc1ccc(NC(=O)CSc2sc3c(O)cc(=O)[nH]c3c2C#N)c(F)c1`, the inhibition is 7.65%.
Still for that read-out and setting: the value for `Cc1ccccc1C(=O)NC1CCN(CC(=O)Nc2ccc(Br)cc2)CC1` was 5.55%; that for `COc1ccc(OCc2nnc3n2N=C(c2ccc(C)cc2)CS3)cc1` was -0.29%; that for `Cc1c(Cl)cccc1NC(=O)CNc1ccccc1F` was -3.5%.
Still for that read-out and setting: in the case of `O=C(c1ccccc1)N(NC(=O)C(O)(c1ccccc1)c1ccccc1)c1cccc(F)c1` it was -4.21%; in that of `CC(=O)Nc1cc(-c2cccc(F)c2)cn2c(-c3ccc(S(C)(=O)=O)cc3)cnc12`, 8.88%; in that of `O=[N+]([O-])c1ccc(N2CCCCC2)nc1N1CCCCC1`, -13.2%.
In the case of `O=C(NC1CCC(CC2CCC(NC(=O)C(Cl)Cl)CC2)CC1)C(Cl)Cl` (stereo not given), the inhibition is 6.07%.
On the same count and under the same terms, in the case of `O=C(Nc1ccccc1C(=O)NCCCn1ccnc1)c1ccccc1` it was 14.8%; in that of `Clc1ccc(COc2cccc(CNCc3ccncc3)c2)cc1`, 2.94%.
The same measure, in the same setting: in the case of `COc1ccc(NC(=O)/C(Cl)=C(/Cl)S(=O)Cc2ccc(Cl)cc2)cn1` (stereo not given) it was 58% (active); in that of `Cc1nc2ccccc2n1/N=C/c1ccc([N+](=O)[O-])s1`, 20.9%; in that of `CCOc1ccc(CCNC(=O)COC(=O)c2nc(Cl)ccc2Cl)cc1OCC`, -2.83%.
Same read-out and setting: in the case of `CCC(=O)Nc1nnc(SCC(=O)NCCc2ccc(OC)c(OC)c2)s1` it was 12.9%; in that of `CCOc1ccc(CCNC(=O)COC(=O)c2cc(S(=O)(=O)N3CCOCC3)ccc2F)cc1OCC`, 5.25%.
Regarding `CCOc1cc(/C=C2\C(=N)N3N=C(C)SC3=NC2=O)ccc1OCCOc1cccc(OC)c1`, the inhibition was 10%.
Still for that read-out and setting: the value for `CCC(NC(=O)CCl)c1ccc(C)cc1` (stereo not given) was 29.5% (active).

Another assay addresses Nuclear receptor subfamily 5 group A member 2 (Homo sapiens) (UniProt O00482). Briefly: NR5A2 activity suppression in reporter cells – cell-based, luminescence, confirmation (AID 651613; in the data active = inhibition above about 42%;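 note: HEK293T cells co-transfected with LRH-1 and StAR promoter luciferase reporter; 0% = vehicle wells and 100% = parental cells lacking receptor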). The note with it: cell-based LRH-1 luciferase reporter, inverse agonism; at 3.6 µM; stronger effect = higher value. On the technique in general: Reporter assays use an easily measured gene product as a stand-in for the process of interest.
As for `CSc1ccc(COC(=O)c2cc([N+](=O)[O-])ccc2N2CCOCC2)cc1`, the inhibition is 57.5% (active).
On to `C#Cc1ccc(NC(=O)C2(C)CCN2C(=O)Cc2ccc(C(C)(C)C)cc2)cc1` (stereo not given), for which the inhibition is 48% (active).
Still for that read-out and setting: the value for `COc1ccc(CCNC(=O)CSc2nn3c(=O)c(C)nnc3s2)cc1OC` was 57.5% (active); that for `COc1ccc2nc(N3CCC(O)CC3)c(C#N)cc2c1` was 43.6% (active).
On to `Cc1ccc(-n2c(SCC(=O)NCc3ccco3)nc3sc4c(c3c2=O)CC(C)(C)SC4)cc1`, for which the inhibition is 56.1% (active).
Still for that read-out and setting: in the case of `CCCCNC(=O)COC(=O)c1c2c(nc3ccccc13)/C(=C\c1cccs1)CC2` it was 34.9%; in that of `Cc1ccc(-c2nn3c(C)nnc3s2)cc1NC(=O)c1ccco1`, 63.2% (active).
The same measure, in the same setting: the value for `CC(C)=NOc1cc(NC(=O)CCl)cc([N+](=O)[O-])c1` was 56.3% (active); that for `Cc1onc(-c2ccccc2)c1C(=O)O/N=C(\N)c1ccc([N+](=O)[O-])o1` was 64.5% (active).
On the same count and under the same terms, in the case of `COC(=O)c1c(NC(=O)c2ccco2)sc2c1CCN(C(C)=O)C2` it was 54.4% (active); in that of `CC(=O)Nc1ccc(NC(=O)CSc2nc3nc(-c4cccs4)cc(C(F)(F)F)c3c(=O)[nH]2)cc1`, 54.2% (active).
Turning to `NC(=O)CC[C@H](NC(=O)c1ccc(F)cc1)C(=O)OCC(=O)Nc1ccc(N2CCOCC2)cc1`, the inhibition is 57.5% (active).
For the molecule `Oc1ccccc1-c1nc(NCC2CCCO2)c2ccccc2n1` (stereo not given), the inhibition is 66.2% (active).
On the same count and under the same terms, the value for `CCCOc1ccc(NC(=O)CC2C(=O)N(C)C(=S)N2Cc2ccc3c(c2)OCO3)cc1` (stereo not given) was 57.6% (active).
On the same count and under the same terms, the value for `O=C(N/N=C/c1cc2c3c(c1O)CCCN3CCC2)c1ccccc1O` was 103% (active); that for `CC(CCc1ccccc1)NC(=O)COc1ccc(S(=O)(=O)N2CCOCC2)cc1[N+](=O)[O-]` (stereo not given) was 35.2%; that for `Cc1ccc(NC(=O)COC(=O)c2cc(=O)c3ccccc3o2)c(Br)c1` was 50.4% (active).
Same read-out and setting: in the case of `O=C(Nc1cc(C(F)(F)F)ccc1-n1cncn1)c1ccc([N+](=O)[O-])o1` it was 57.7% (active).
For `N#CCSc1ccccc1NC(=O)CN1C(=O)C2CC=CCC2C1=O` (stereo not given), the inhibition is 58.1% (active).
Same read-out and setting: in the case of `CC(Nc1ncnc2sccc12)c1ccccc1` (stereo not given) it was 64.5% (active); in that of `Cc1nn(Cc2ccc(Cl)cc2)c(C)c1NC(=O)c1noc2c1CCCCC2`, 46.8% (active).
On the same count and under the same terms, the value for `Cc1cc(SC#N)cc(C)c1NC(=O)CCl` was 52.8% (active); that for `COc1cccc(-c2cc(NC=O)c3ncc(-c4ccc(C(C)=O)cc4)n3c2)c1` was 65.2% (active).
On the same count and under the same terms, in the case of `Cc1ccc(NC(=O)CSc2sc3c(O)cc(=O)[nH]c3c2C#N)c(F)c1` it was 57.1% (active).
For `Cc1ccccc1C(=O)NC1CCN(CC(=O)Nc2ccc(Br)cc2)CC1`, the inhibition is 59.1% (active).
For `COc1ccc(OCc2nnc3n2N=C(c2ccc(C)cc2)CS3)cc1`, the inhibition was 26.3%.
Still for that read-out and setting: in the case of `Cc1c(Cl)cccc1NC(=O)CNc1ccccc1F` it was 58.7% (active).
Consider `O=C(c1ccccc1)N(NC(=O)C(O)(c1ccccc1)c1ccccc1)c1cccc(F)c1`, for which the inhibition was 61.5% (active).
Consider `CC(=O)Nc1cc(-c2cccc(F)c2)cn2c(-c3ccc(S(C)(=O)=O)cc3)cnc12`, for which the inhibition was 50.2% (active).
For the molecule `O=[N+]([O-])c1ccc(N2CCCCC2)nc1N1CCCCC1`, the inhibition was 54.5% (active).
The same measure, in the same setting: the value for `O=C(NC1CCC(CC2CCC(NC(=O)C(Cl)Cl)CC2)CC1)C(Cl)Cl` (stereo not given) was 58.2% (active); that for `O=C(Nc1ccccc1C(=O)NCCCn1ccnc1)c1ccccc1` was 53.6% (active).
Still for that read-out and setting: in the case of `Clc1ccc(COc2cccc(CNCc3ccncc3)c2)cc1` it was 62.4% (active).
Regarding `COc1ccc(NC(=O)/C(Cl)=C(/Cl)S(=O)Cc2ccc(Cl)cc2)cn1` (stereo not given), the inhibition was 91.7% (active).
On the same count and under the same terms, in the case of `Cc1nc2ccccc2n1/N=C/c1ccc([N+](=O)[O-])s1` it was 68.2% (active); in that of `CCOc1ccc(CCNC(=O)COC(=O)c2nc(Cl)ccc2Cl)cc1OCC`, 39.2%.
On the same count and under the same terms, the value for `CCC(=O)Nc1nnc(SCC(=O)NCCc2ccc(OC)c(OC)c2)s1` was 55.6% (active); that for `CCOc1ccc(CCNC(=O)COC(=O)c2cc(S(=O)(=O)N3CCOCC3)ccc2F)cc1OCC` was 53.2% (active).
On the same count and under the same terms, in the case of `CCOc1cc(/C=C2\C(=N)N3N=C(C)SC3=NC2=O)ccc1OCCOc1cccc(OC)c1` it was 39.7%; in that of `CCC(NC(=O)CCl)c1ccc(C)cc1` (stereo not given), 67.3% (active).

The values are drawn from PubChem BioAssay.
